Screens: PubChem BioAssay, several laboratories
Mdm2-MdmX inh: inhibitors of human Mdm2-MdmX association, primary screen, cell-based, luminescence, split luciferase, SaOS-2, uHTS | Protein Mdm4 (Homo sapiens) + E3 ubiquitin-protein ligase Mdm2 (Homo sapiens), … | SaOS-2 split-luciferase Mdm2/MdmX complementation | inhibition, % at 8 µM | 3% of 330,000 active;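 active = inhibition of at least 50% at 8 µM in the primary screen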
Target sequence (O15151 whole entry, looked up): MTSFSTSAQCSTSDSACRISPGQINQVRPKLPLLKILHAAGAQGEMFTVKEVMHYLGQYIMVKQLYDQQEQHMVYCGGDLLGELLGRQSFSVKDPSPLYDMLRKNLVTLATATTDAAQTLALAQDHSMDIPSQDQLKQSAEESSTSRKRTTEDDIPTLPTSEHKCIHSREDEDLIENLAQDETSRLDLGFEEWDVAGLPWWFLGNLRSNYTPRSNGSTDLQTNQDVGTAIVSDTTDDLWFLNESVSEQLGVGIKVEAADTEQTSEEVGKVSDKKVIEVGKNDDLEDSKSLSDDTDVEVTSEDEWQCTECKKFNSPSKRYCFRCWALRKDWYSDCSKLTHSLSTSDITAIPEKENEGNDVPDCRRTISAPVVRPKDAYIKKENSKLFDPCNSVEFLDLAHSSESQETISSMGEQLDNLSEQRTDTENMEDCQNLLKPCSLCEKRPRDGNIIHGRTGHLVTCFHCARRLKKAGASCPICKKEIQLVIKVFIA
Target sequence (Q00987 whole entry, looked up): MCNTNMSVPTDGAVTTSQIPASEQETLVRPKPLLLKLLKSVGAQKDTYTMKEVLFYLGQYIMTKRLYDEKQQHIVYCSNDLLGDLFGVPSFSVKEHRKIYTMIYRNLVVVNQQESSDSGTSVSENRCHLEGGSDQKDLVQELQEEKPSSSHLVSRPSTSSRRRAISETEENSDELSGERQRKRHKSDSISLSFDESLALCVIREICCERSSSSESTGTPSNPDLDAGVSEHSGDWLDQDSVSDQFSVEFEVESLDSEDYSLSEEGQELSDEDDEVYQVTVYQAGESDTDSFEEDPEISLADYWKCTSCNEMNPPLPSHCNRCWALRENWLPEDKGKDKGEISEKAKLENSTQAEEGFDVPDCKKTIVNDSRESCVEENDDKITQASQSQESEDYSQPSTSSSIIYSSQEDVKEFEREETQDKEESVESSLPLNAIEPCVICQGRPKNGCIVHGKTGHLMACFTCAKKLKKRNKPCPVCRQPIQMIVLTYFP
Beta cell apopt: inhibitors of cytokine-induced beta cell apoptosis, primary screen, luminescence; INS-1E cytokine-induced death, ATP luminescence, 48 h; percent of positive-control rescue, neutral wells zero; 0.8% of 300,000 active; AID 435005, 2010; protection from apoptosis, % (no concentration beside the values);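 active = Every replicate reaches about 75%, or at least half do and their mean reaches it too, limit read from the data; inconclusive = At least half of replicates reach the limit but their mean does not; inactive = Under half of replicates reach the limit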;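 also: 0% = cytokine-treated negative control wells and 100% = positive control rescue; higher means more ATP so stronger rescue from cytokine killing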
MPTP inh: mitochondrial permeability transition pore inhibitors, primary screen, biochemical, isolated mouse mitochondria, absorbance; Ca2+ swelling absorbance, 30 min; inhibition, % at 10 µM; 1.4% of 360,000 active;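 active = inhibition of 50% or more, scaled per plate between neutral and stimulator controls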;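 also: 0% = DMSO wells given calcium and 100% = 1 mM EGTA wells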
Calb FLC: C. albicans growth inhibition with fluconazole, primary screen, CaCi-2 strain, Alamar Blue fluorescence. C. albicans CaCi-2 (fluconazole-resistant clinical isolate) + fluconazole, 48 h. growth inhibition, % (concentration not given with the values). 0.57% of 300,000 active. AID 1979, 2009;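 active = growth inhibition above about 58% in most replicates, limit read from the data, passing the limit was not always enough; inconclusive = exactly half the replicates above a set limit; inactive = most replicates below a set limit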;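 also: all wells also contain fluconazole at 8 µg/ml as a sub-toxic cotreatment; 0% = median of DMSO wells and 100% = median of geldanamycin control wells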
CSC inhib: cancer stem cell viability inhibitors, primary screen, luminescence. inhibition, % at 7.5 µM. 1.1% of 300,000 active. cancer stem cell-like cells viability; in the data active = inhibition above about 75%; inconclusive = no clear call, values can overlap the other calls; tested in HMLE shEcad cells
MPTP counter: fluorescence retest of MPTP screen hits in isolated mitochondria, single concentration; shares compounds with MPTP inh; membrane potential, Rhodamine 123 fluorescence; inhibition, % at 10 µM; 78% of 5,000 active; in the data active = inhibition above about 22%;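 also: 0% = DMSO vehicle and 100% = positive control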
MPTP abs DR: mitochondrial permeability transition pore inhibitors, dose response, biochemical, absorbance, uHTS hits; shares compounds with MPTP inh; isolated mitochondria swelling; IC50, µM; 58% of 780 active; AID 651561, 2012; in the data active = IC50 below about 20 µM
MPTP counter DR: fluorescent counter-screen in isolated mitochondria, dose response, counter-screen for MPTP inhibitor project, biochemical, fluorescence, uHTS hits. shares compounds with MPTP inh. IC50, µM. 49% of 780 active. AID 651564, 2012. isolated mitochondria counterscreen, fluorescence read-out; in the data active = IC50 below about 80 µM
Starred values were filed as active, the others as inactive; i = inactive; ? = inconclusive; / = no result given. Most compounds without a hit are left out; they make up all but 4.8% or so of the library.

SMILES	Mdm2-MdmX inh	Beta cell apopt	MPTP inh	Calb FLC	CSC inhib	MPTP counter	others
CN(O)C(=O)Nc1ccc([N+](=O)[O-])cc1	-2	8	83*	16	5	96*
CC(C)C[C@H]1CNC(=O)C(=O)N1C[C@@H]1CCCN1C[C@H](Cc1ccccc1)N1C[C@H](Cc2ccccc2)N(CC2CCCCC2)C(=O)C1=O	/	/	-3	/	/	/
CCCOc1ccc(C(=O)C(CN2CCCC2)c2ccccc2)cc1 (stereo not given)	/	0	79*	26	101*	-11
CC[C@H](C)[C@@H](C(=O)NCCCCCCCCCCC(=O)N1CCN(C(=O)OC(C)(C)C)CC1)n1cc(CCCCCNC(=O)OC(C)(C)C)nn1	17	101*	87*	/	-5	22*
COc1cc(/C=C/c2sc3ccccc3[n+]2CCCS(=O)(=O)[O-])ccc1O	-2	29	56*	-21	9	-11
Cc1cccc(NC(=O)C2C(c3ccccc3)C2(Cl)Cl)c1C (stereo not given)	5	3	71*	-11	21	77*
Fc1ccccc1NC(=S)NCCc1ccc(Cl)cc1	-41	7	5	-39	-4	/
Cc1ccc(-c2csc(/C(C#N)=C(\O)CCl)n2)cc1	/	/	91*	27	/	64*
O=C1C2C3C=CC(C3=C(c3ccccc3)c3ccccc3)C2C(=O)N1CCO (stereo not given)	-7	0	2	14	1	/
COc1ccc(N2C(=O)C(C)(C)C2c2c(O)ccc3ccccc23)cc1 (stereo not given)	3	2	0	52	17	/
O=C1C(Cl)=C(Nc2ccccc2O)C(=O)N1CCc1ccccc1	-18	0	61*	10	2	60*
N#CCCN(Cc1ccccc1)C(CCc1ccccc1)C(=O)NC1CCCCC1 (stereo not given)	/	/	-2	/	/	/
O=C1CSc2ccc(C(=O)Nc3cccc(S(=O)(=O)Nc4ccc(Br)cc4)c3)cc2N1	28	41	89*	-1	87*	71*
O=C1/C(=C\c2ccc(O)cc2)SC(=S)N1/N=C/c1ccc(O)cc1	0	2	96*	-2	6	78*
COC(=O)C[C@@H]1C=C[C@@H](NC(C)=O)[C@@H](CO)O1	/	/	-1	/	/	/
c1ccc(-c2sc3ccccc3c2-c2ccc(OCCN3CCCCC3)cc2)cc1	5	-3	0	/	71	/
Cc1cccc(NC(=S)NC(NC(=O)OCc2ccccc2)C(Cl)(Cl)Cl)c1 (stereo not given)	19	10	74*	-7	34	80*
COc1ccc(C(CC(=O)c2ccccc2)CC(=O)c2ccccc2)cc1	2	-3	2	9	-8	/
Cc1ccc(N(C)S(=O)(=O)c2cccc(C(=O)OCC(=O)c3c(N)n(C)c(=O)n(C)c3=O)c2)cc1	25	2	3	/	-9	/
Cc1cccc(C)c1NC(=O)C(c1ccccc1OC(F)(F)F)N1CCN(C)CC1 (stereo not given)	/	/	-2	/	/	/
S=C(NCc1ccco1)Nc1cc(Cl)c(Cl)cc1Cl	2	-4	88*	-3	-7	85*
CC(=O)C1=C(C)OC(N)=C(C#N)C1c1cc2cccc(C)c2nc1Cl (stereo not given)	21	-6	0	49	-6	/
COc1cc(C)ccc1OCCCCOc1ccccc1C(C)=O	-2	5	95*	3	3	85*
O=C1CCC(C(=O)N2CCc3c(Cl)cccc3C2)CN1CCCN1CCOCC1 (stereo not given)	15	2	1	-16	-10	/
CC(=O)c1ccc(N=C2SCCCN2C(=O)C2CCCC2)cc1	38	2	-2	0	-6	/
SMILES	Mdm2-MdmX inh	Beta cell apopt	MPTP inh	Calb FLC	CSC inhib	MPTP counter	others
Cc1ccc(N(CC(=O)N/N=C/c2cccnc2)S(=O)(=O)c2ccccc2)cc1	4	-1	2	-7	-14	/
O=C1CC(=O)Nc2cc(S(=O)(=O)Nc3ccc(F)cc3Cl)ccc2N1	7	-8	-1	4	/	/
CCn1c(O)c(/C=C2\C=Nc3ccccc32)sc1=Nc1ccccc1	1	1	53*	4	20	59*
O=C(NC(c1ccccc1)c1c(O)ccc2ccccc12)c1ccccc1Cl (stereo not given)	46	-4	47	24	19	/
N#C/C(=C(/O)COc1ccc(Cl)cc1)c1nc2ccccc2s1	30	13	107*	94*	99*	90*
N#C/C(=C(/O)c1ccc(F)cc1)c1nc2ccccc2s1	-6	14	78*	52	-3	96*
N/C(=N/OC(=O)c1ccccc1Cl)c1ncc([N+](=O)[O-])s1	29	55	0	5	11	/
COC(=O)C1=CN(c2ccc(N3CCOCC3)cc2)C(N)=C(C#N)C1c1ccc(-c2ccccc2)cc1 (stereo not given)	/	/	-1	/	/	/
CC(C)(C)NC(=S)Nc1ccc(Br)cc1	18	-2	51*	-5	5	66*
CC(=O)Nc1cccc(NC(=S)Nc2ccc(F)c(Cl)c2)c1	12	2	95*	5	-5	87*
S=C(NCc1ccco1)Nc1ccc(Oc2ccccc2)cc1	-1	2	78*	-4	19	85*
C=CCn1c(SCC(=O)c2cccs2)nc2sc(CC)cc2c1=O	29	18	91*	3	38	77*
Cc1ccc(NC(=O)c2ccc(=O)n(CC(=O)Nc3ccccc3)n2)cc1	-3	2	-1	-8	-6	/
O=C(N/N=C/c1ccc(Sc2ccccn2)o1)c1cc2ccccc2cc1O	25	-5	68*	-16	-5	35*
COc1cccc(NC(=O)C2(C)CCCN(C(C)C)C2)c1 (stereo not given)	/	/	0	/	/	/
CCCS(=O)(=O)NC(=O)C1(C)CCCN(C(=O)c2cccc(C)c2C)C1 (stereo not given)	/	/	0	/	/	/
COc1cccc(-c2csc(N3CCN(C(=S)Nc4ccc(Cl)cc4)CC3)n2)c1	15	-1	64*	1	4	70*
O=c1[nH]c2cc(O)ccc2c2ccccc12	/	/	1	/	/	/
Cc1cc(OCC(=O)Nc2ccncc2)ccc1Br	11	-4	59*	-3	32	111*
C=CCSc1nnc(NC(=O)c2nc(SCC)ncc2Cl)s1	9	6	-1	30	10	/
S=C(NCc1cccnc1)Nc1cccc(Cl)c1	0	-3	-1	1	/	/
Cc1cccc(N=Cc2[nH]c3ccc(Br)c(Cl)c3c2O)c1	/	-14	97*	/	21	0	MPTP abs DR=7.9*;MPTP counter DR=<2.5*
